Active and inactive are the calls of the source. Unless noted, how the calls were made is not given here.
Columns and labels:
[1] = system: XIP peptide (Xip251-270) binding; assay: small-molecule binders of XIP peptide, primary screen, biochemical, small-molecule microarray, fluorescence 635/667 nm, 0.1 µg/mL protein (AID 1182); details: fluorescent protein binding, 635 nm, higher = more signal, called active from +8 up or from −8 down
[2] = system: XIP peptide (Xip251-270); assay: small-molecule binders of XIP peptide, primary screen, biochemical, small-molecule microarray, fluorescence 635/667 nm, 0.5 µg/mL protein (AID 1183); details: small-molecule microarray binding, fluorescence 635 nm; higher = more signal
[3] = Plasmodium falciparum growth inhibition, primary screen, strain 3D7, DAPI fluorescence, 100 nL (AID 1184);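 further: parasites grown inside human red blood cells in medium with human serum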; details: P. falciparum 3D7 growth, 3 d, higher = more signal
[4] = target: Homeobox protein Hox-A13 (Mus musculus) (UniProt Q62424); assay: inhibitors of HoxA13-DNA binding, primary screen, biochemical, fluorescence polarization, labeled oligonucleotide (AID 1185); details: 15 min, higher = more signal, called active from +8 up or from −8 down
Homeobox protein Hox-A13 (Mus musculus), sequence (Q62424 whole entry, looked up): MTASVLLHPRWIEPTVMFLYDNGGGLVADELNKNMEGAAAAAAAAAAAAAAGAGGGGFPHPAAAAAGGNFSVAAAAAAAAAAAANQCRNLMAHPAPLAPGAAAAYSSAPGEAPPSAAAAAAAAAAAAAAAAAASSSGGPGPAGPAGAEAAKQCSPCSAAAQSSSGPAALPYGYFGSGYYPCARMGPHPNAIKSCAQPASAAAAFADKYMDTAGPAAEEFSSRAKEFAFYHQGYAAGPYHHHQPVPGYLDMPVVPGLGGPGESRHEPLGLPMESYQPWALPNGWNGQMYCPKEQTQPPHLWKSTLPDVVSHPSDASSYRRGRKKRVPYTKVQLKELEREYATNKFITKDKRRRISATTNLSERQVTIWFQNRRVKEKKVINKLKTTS

[5] = inhibitors of hydroxyurea-induced Chk1 phosphorylation, primary screen, imaging, HeLa, phospho-Chk1 antibody, percent positive cells (AID 1186); details: hydroxyurea-induced phospho-Chk1 immunofluorescence imaging, higher = more signal
[6] = inhibitors of hydroxyurea-induced Chk1 phosphorylation, primary screen, imaging, HeLa, phospho-Chk1 nuclear intensity (AID 1187); details: hydroxyurea-induced phospho-Chk1 immunofluorescence imaging, higher = more signal

Row | Compound | composite z-score [1] | composite z-score [2] | z-score [3] | z-score [4] | z-score [5] | z-score [6]
1 | CCOC(=O)C[C@H]1[C@H](OC(=O)c2ccc(C(=O)c3ccccc3)cc2)[C@@H](NC(=O)c2ccccc2)c2cc(OCCCO)ccc2N1C(=O)c1ccc2ccccc2n1 | 0.0933 (inactive) | 0.0113 | -1.43 | -3.02 (inactive) | 0.193 (inactive) | -0.363 (inactive)
2 | CC(=O)NCCCC[C@@H]1NC(=O)[C@@H]2C[C@H](C(=O)NCCCCCNC(=O)CS)[C@H](c3cccc(OCCO)c3)N2C1=O | 1.84 (inactive) | 0.471 | 0.246 | -3.21 (inactive) | -0.224 (inactive) | -0.27 (inactive)
3 | COCCOC(=O)N1C(=O)[C@@]2(c3cc(C#CCNC(N)=O)ccc31)[C@H](C(=O)Nc1nc3ccccc3s1)[C@H]1C(=O)O[C@H](c3ccccc3)[C@H](c3ccccc3)N1[C@@H]2c1ccc(OCCO)cc1 | 0.113 (inactive) | -0.221 | 0.764 | 0.886 (inactive) | -0.0719 (inactive) | -0.0419 (inactive)
4 | NC(=O)NCC#Cc1ccc2c(c1)[C@]1(C(=O)N2)[C@H](C(N)=O)[C@H]2C(=O)O[C@H](c3ccccc3)[C@H](c3ccccc3)N2[C@@H]1c1ccc(O)cc1 | 1.49 (inactive) | 0.109 | -0.19 | -5.36 (inactive) | 0.0619 (inactive) | 0.044 (inactive)
5 | CN1C(=O)C2C=CC(C(O)c3ccco3)N(Nc3ccccc3)C2C1=O (stereo unspecified) | -0.225 (inactive) | 0.343 | -0.142 | -3.54 (inactive) | -0.221 (inactive) | -0.752 (inactive)
6 | C=C(COC)/C(=C/C[C@H](OC(C)=O)c1ccc(CO)o1)c1cc(C(=O)OC)ccc1OC | 0.443 (inactive) | -0.257 | -2.07 | -4.87 (inactive) | -0.45 (inactive) | -0.735 (inactive)
7 | CC(C)C[C@@H]1NC(=O)[C@@H]2C[C@H](C(=O)NCc3ccc(F)cc3)[C@H](c3cccc(OCCO)c3)N2C1=O | 0.832 (inactive) | 0.421 | 0.124 | -3.95 (inactive) | 0.465 (inactive) | 0.554 (inactive)
8 | CC(C)NC(=O)[C@@]1(c2ccc([N+](=O)[O-])cc2)CC(=O)N(C2CCCCC2)[C@@H]1c1ccc(CO)cc1I | 0.46 (inactive) | 0.697 | -1.63 | -4.64 (inactive) | 0.1 (inactive) | 0.635 (inactive)
9 | CC1CC/C=C\[C@H]2OC34C=CCN(Cc5ccccc5)C(=O)[C@H]3N(CCCO)C(=O)[C@@H]4C2C(=O)O1 (stereo partly specified) | 0.15 (inactive) | 0.737 | 0.295 | -4.95 (inactive) | -0.364 (inactive) | -0.491 (inactive)
10 | C=C[C@H](OC)[C@@H](OC(=O)Nc1ccc(OC)cc1)c1ccc(O)c(F)c1 | -0.0346 (inactive) | -0.893 | -0.343 | -3.1 (inactive) | 0.495 (inactive) | 0.76 (inactive)
11 | C=CCN1C(=O)[C@]2(O[C@H](CCn3cc([C@H](O)c4ccccc4)nn3)[C@@H]([Si](C)(C)c3ccc(OC)cc3)[C@@H]2C)c2ccccc21 | 0.507 (inactive) | -0.579 | -1.69 | -5.68 (inactive) | -0.831 (inactive) | -0.475 (inactive)
12 | CCOC(=O)C[C@H]1[C@H](OC(=O)c2ccc(C(=O)c3ccccc3)cc2)[C@@H](NC(=O)c2ccccc2)c2cc(OCCCO)ccc2N1C(=O)Cc1ccc(OC)cc1 | -0.0614 (inactive) | 0.511 | 0.4 | -1.99 (inactive) | 0.119 (inactive) | 0.134 (inactive)
13 | [N-]=[N+]=NCc1ccccc1C[C@]1(C(=O)N2CCCCC2)N=C(c2ccc(OCCCO)cc2)O[C@H]1c1ccccc1N=[N+]=[N-] | 0.113 (inactive) | 0.694 | -1.95 | 0.766 (inactive) | -0.273 (inactive) | -0.448 (inactive)
14 | C=CCN1C(=O)[C@]2(O[C@H](CCn3cc([C@H](O)c4ccccc4)nn3)[C@@H]([Si](C)(C)c3ccc(OC)cc3)[C@@H]2C)c2cc(N3CCC3=O)ccc21 | 0.393 (inactive) | 0.128 | -2.89 | -5.76 (inactive) | -0.318 (inactive) | -0.171 (inactive)
15 | CN1C(=O)C2C=CC(C(O)C#Cc3ccccc3)N(N3CCCCC3)C2C1=O (stereo unspecified) | 1.34 (inactive) | 0.84 | -0.254 | -4.72 (inactive) | -0.699 (inactive) | -0.674 (inactive)
16 | CC1CC/C=C\[C@H]2OC34C=CCN(C(C)(C)C)C(=O)[C@H]3N(CCO)C(=O)[C@@H]4C2C(=O)O1 (stereo partly specified) | -0.892 (inactive) | 0.833 | -0.162 | -5.01 (inactive) | -0.878 (inactive) | -0.798 (inactive)
17 | C#C[C@H](O[Si](C#Cc1ccc(Oc2ccccc2)cc1)(C(C)C)C(C)C)c1ccccc1 | 0.359 (inactive) | -0.418 | -1 | -1.04 (inactive) | 0.179 (inactive) | -0.049 (inactive)
18 | CNS(=O)(=O)c1ccc(C)cc1 | 0.493 (inactive) | -0.259 | 0.749 | -0.38 (inactive) | -0.41 (inactive) | -0.155 (inactive)
19 | COC(=O)[C@@]1(Cc2ccc(F)cc2)[C@H]2c3cc(C(=O)N(C)C)n(Cc4ccccc4)c3C[C@H]2CN1C(=O)c1ccccc1 | 0.578 (inactive) | 0.766 | -1.41 | -3.11 (inactive) | 1.33 (inactive) | 1.2 (inactive)
20 | CC1(C)C2C=C(C(O)C3C=CC4C(=O)NC(=O)C4N3Nc3ccc(Cl)cc3Cl)C[C@@H]1C2 (stereo partly specified) | 1.15 (inactive) | 0.231 | 0.665 | -4.45 (inactive) | 0.955 (inactive) | 0.327 (inactive)
21 | CCCC[C@@H]1C[C@H]1[C@@H](NC(=O)c1cccs1)c1ccc(-c2ccccc2)cc1 | 0.217 (inactive) | -0.319 | 0.0576 | -1.5 (inactive) | 0.0111 (inactive) | 0.0204 (inactive)
22 | CN(C)CCCCCCNC(=O)[C@H]1C[C@H]2C(=O)N3CCC[C@H]3C(=O)N2[C@H]1c1ccc(O)cc1 | 1.75 (inactive) | 0.926 | -1.15 | -0.246 (inactive) | -0.0982 (inactive) | 0.307 (inactive)
23 | Cc1ccc(S[C@]2(C(=O)NCCCN(C)C)CC(=O)N(Cc3ccccc3C(F)(F)F)[C@@H]2c2ccc(CO)cc2)cc1 | 0.0209 (inactive) | -0.328 | -1.02 | -1.25 (inactive) | -0.0292 (inactive) | 0.135 (inactive)
24 | CC(C)c1ccc(NN2C(C(O)c3ccc(B(O)O)cc3)C=CC3C(=O)N(c4ccccc4)C(=O)C32)cc1 (stereo unspecified) | 1.04 (inactive) | 0.665 | 0.101 | -4.18 (inactive) | -0.337 (inactive) | -0.659 (inactive)
25 | C=C(CCCC)C(=O)CC[C@@H](OC(=O)c1ccccc1-c1ccccc1C(=O)O)c1ccc(OCCO)cc1 | 0.175 (inactive) | 0.602 | -2.46 | -5.5 (inactive) | 0.431 (inactive) | 0.362 (inactive)
26 | C=CCOC(=O)[C@H]1[C@@H]2C(=O)O[C@@H](c3ccccc3)[C@@H](c3ccccc3)N2[C@@H](c2ccc(OCCOC(=O)[C@@H]3C[C@@H]4C(=O)N[C@@H](CCCCNC(C)=O)C(=O)N4[C@@H]3c3ccc(O)cc3)cc2)[C@]12C(=O)Nc1ccccc12 | 2.75 (inactive) | 0.818 | -1.8 | -1.89 (inactive) | -0.731 (inactive) | 0.21 (inactive)
